# CYP2C9 act: CYP2C9 (human) activation | P11712 | recombinant CYP2C9, luciferin-H conversion, luminescence; active compounds read high; factor 1 = untreated enzyme, 0 = blocked | activation factor at 5 µM | 96,000 compounds, 1.4% hits | AID 1024;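 active = activation factor of 2 or more for CYP2C9 at a 5 µM dose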;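 note: 0 = sulfaphenazole-blocked wells and 1 = vehicle-only wells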
# Target sequence (P11712 whole entry, looked up): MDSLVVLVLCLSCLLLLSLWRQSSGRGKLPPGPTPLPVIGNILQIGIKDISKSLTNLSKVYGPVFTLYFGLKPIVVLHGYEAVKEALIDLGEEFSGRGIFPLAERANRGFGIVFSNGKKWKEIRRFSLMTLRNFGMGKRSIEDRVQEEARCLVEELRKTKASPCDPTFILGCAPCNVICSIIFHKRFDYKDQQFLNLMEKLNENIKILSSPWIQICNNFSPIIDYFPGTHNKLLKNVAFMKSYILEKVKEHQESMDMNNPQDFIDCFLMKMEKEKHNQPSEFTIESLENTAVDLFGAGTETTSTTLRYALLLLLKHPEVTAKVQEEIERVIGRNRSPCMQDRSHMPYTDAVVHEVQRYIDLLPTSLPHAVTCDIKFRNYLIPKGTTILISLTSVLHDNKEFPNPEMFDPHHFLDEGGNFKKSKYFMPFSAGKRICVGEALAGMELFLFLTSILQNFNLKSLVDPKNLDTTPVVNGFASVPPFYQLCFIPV
# CYP2C9 inhib: inhibitors of human CYP2C9 | P11712 | CYP2C9 Supersomes, luciferin-H conversion, luminescence | inhibition, % at 5 µM | 96,000 compounds, 20% hits | AID 777;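 active = blocking of liver enzyme CYP2C9 beyond about 50% at 5 µM, limit read from the data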
# PostGolgi ctrl: growth of the yeast control strain, post-Golgi counter-screen | efflux-deficient yeast background strain, growth absorbance A615, 16 h | 98,000 compounds, 5% hits | inhibition, % at 10 µM
# CYP2C19 inhib: human CYP2C19 inhibition. 96,000 compounds, 21% hits. inhibition, % at 5 µM. CYP2C19 Supersomes, luciferin-H EGE luminescence, 30 min. P33261;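 active = CYP2C19 inhibition above a set limit at 5 µM in the primary screen, cut at about 50% in these data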;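 note: plate controls were negative control wells for no effect and 2.5 mM tranylcypromine positive control for full effect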
# CYP2C19 activ: increases human CYP2C19 enzyme activity; recombinant CYP2C19, luciferin-H EGE luminescence; active compounds read high; 0 = fully inhibited enzyme, 1 = untreated enzyme; activation factor at 5 µM; 96,000 tested, under 10 active; AID 1025;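 active = activation factor of at least 2 at 5 µM in the primary screen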;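 note: 0 = wells with 2.5 mM tranylcypromine and 1 = vehicle-only wells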
# PostGolgi yeast: growth inhibition of a yeast mutant, post-Golgi transport screen. post-Golgi transport phenotypic cell assay. inhibition, % at 10 µM. 98,000 compounds, 0.9% hits;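 note: yeast cells grown in 1536-well plates; yeast grown about 18 h at 30C before absorbance read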
# * = called active by the depositor; . = not tested or not shown. In the library only some 32% were active in any assay of this set; here they are far more common. Cut-off read from the data, not from the text of the source, unless noted: active = inhibition above about 30%; inactive = the rest.
SMILES,CYP2C9 act,CYP2C9 inhib,PostGolgi ctrl,CYP2C19 inhib,CYP2C19 activ,PostGolgi yeast
Cc1ccc(S(=O)(=O)N(C)c2ccc(C(=O)N3CCN(Cc4ccc5c(c4)OCO5)CC3)cc2)cc1,0.5,54*,6,55*,0.4,-10
O=C(Cn1c(=O)n(CCCCC(=O)NC2CCCC2)c(=O)c2ccccc21)NCCC1=CCCCC1,0.9,6,8,6,0.9,-2
C=CCn1c(SCC(=O)c2cc(C)n(CC3CCCO3)c2C)nnc1-c1ccccc1 (stereo unspecified),0.9,8,-1,73*,0.3,9
CCOC(=O)C(=O)Nc1ccc(F)cc1,1.1,-13,2,-3,1,6
CCOc1ccccc1C1C(C(N)=O)=C(C)Nc2nc(-c3ccccc3Cl)nn21 (stereo unspecified),1,3,12,27,0.7,-2
CC(C)NC(=O)NC(=O)COC(=O)CCOc1ccccc1,0.9,6,0,2,1,1
Cc1ccc(CNC(=O)C23CN(Cc4ccccc4)CC2C(c2ccc([N+](=O)[O-])cc2)=NO3)o1 (stereo unspecified),0.5,54*,14,35,0.7,-2
CCC(C)NC(=O)C(Cc1ccccc1)n1cccc1 (stereo unspecified),0.4,60*,4,62*,0.4,5
O=C(NC1CSC/C1=N\O)c1ccccc1 (stereo unspecified),0.9,6,9,13,0.9,-9
N#Cc1nc(-c2ccco2)oc1NCc1ccc(F)cc1,0.2,82*,5,31,0.7,-1
CC(OC(=O)C1CCN(S(=O)(=O)c2ccc(Cl)cc2)CC1)C(=O)N1CCc2ccccc21 (stereo unspecified),1.8,-85,23,66*,0.3,8
COc1ccccc1NC(=O)Oc1ccc(C(C)=O)cc1,1.2,-17,17,17,0.8,1
CCNC(=O)CN(Cc1ccccc1)S(=O)(=O)c1ccccc1,0.6,38,11,42,0.6,2
CCOC(=O)c1c(NC(=O)c2cccs2)sc2c1CCCC2,1,0,10,3,1,2
O=C(C1CCCN(S(=O)(=O)Cc2ccccc2)C1)N1CCC(Cc2ccccc2)CC1 (stereo unspecified),0.1,85*,34*,97*,0,5
O=C(CSc1n[nH]c(-c2ccccc2)n1)Nc1ncc(Br)cc1Br,0.1,88*,28,87*,0.1,-5
O=C(NCc1cccs1)C1CCC(=O)N1C1CCCCC1 (stereo unspecified),1,-3,14,12,0.9,-3
COc1ccc(N2CCC(CNC(=O)Nc3cccc(OC)c3)C2)cc1 (stereo unspecified),0.2,76*,9,40,0.6,-5
CCc1cc2c(CN3CCN(CC)CC3)cc(=O)oc2cc1O,1,-2,1,-15,1.1,5
Cc1ccccc1N(CC(=O)N/N=C/c1ccc(Cl)cc1)C(=O)c1ccccc1,0,98*,32*,68*,0.3,8
CCOC(=O)c1[nH]c2cc(OC)c(OC)cc2c1N,0.8,18,7,72*,0.3,-1
CN1CCc2c(C#N)c(N3CCCCC3)nc(NCc3ccccc3)c2C1,0.3,74*,48*,33,0.7,27
O=C(NCCc1ccncc1)Nc1ccccc1Cl,0.2,82*,-6,89*,0.1,1
COc1ccc(-n2nnnc2SCC(=O)Nc2nc3c(s2)CCCC3)cc1,1,-4,9,-14,1.1,-6
COc1ccc(C(C(=O)Nc2ccc(F)cc2)N(C(=O)Cn2nnc3ccccc32)C2CC2)cc1 (stereo unspecified),0.7,29,12,23,0.8,0
SMILES,CYP2C9 act,CYP2C9 inhib,PostGolgi ctrl,CYP2C19 inhib,CYP2C19 activ,PostGolgi yeast
CCNC(=O)Nn1c(C)nnc1C,1.2,-18,4,-16,1.2,-6
CC1(C)CC(=O)C2=C(C1)N=C1c3ccccc3C(=O)C1C2c1ccc(Cl)cc1 (stereo unspecified),0.1,92*,18,81*,0.2,-6
Cc1cccc(-c2nc(CS(=O)CC(=O)N3CCCCC3)c(C)o2)c1 (stereo unspecified),0.3,70*,2,23,0.8,9
COC(=O)c1[nH]c2ccc(F)cc2c1NC(=O)CCN1CCN(C(=O)c2ccco2)CC1,0.7,33,32*,31,0.7,0
CN(C)c1nc(Nc2ccc(Cl)cc2)nc(OCC#N)n1,1,4,5,-7,1.1,3
Cc1ccccc1Cn1ccc(NC(=O)c2nc3ncccn3n2)n1,0.5,46,8,7,0.9,-9
CCOc1cccc(N2C(=O)CC(n3cnc4ccccc43)C2=O)c1 (stereo unspecified),1.1,-6,-1,4,1,3
Cc1cc2ccccc2c(=O)n1CC(=O)N1CCN(c2cccc(Cl)c2)CC1,1.2,-20,-1,-8,1.1,3
CCOC(=O)c1ccccc1NC(=O)CSc1nnnn1C1CCCCC1,0.3,72*,19,25,0.7,14
O=C1CSC(c2c(F)cccc2Cl)N1c1cccc(F)c1 (stereo unspecified),2.1*,-107,2,20,0.8,-2
CCN1C=C(Cc2ccc(OC)cc2)C2=C(C1)C(c1ccc(OC)cc1)C(C#N)=C(N)O2 (stereo unspecified),0.6,42,0,27,0.7,-4
CCOC(=O)CCCNS(=O)(=O)c1c(C)ccc2nsnc12,.,.,6,.,.,8
CCn1c(SCC(=O)Nc2cc(C)on2)nc2c(c1=O)SC(C)C2 (stereo unspecified),0.4,62*,21,16,0.8,7
O=c1[nH]c(CN2CCN(C/C=C/c3ccccc3)CC2)nc2ccccc12,0.8,18,7,27,0.7,-7
CCOC(=O)CCc1c(C)nc(SCCN2CCCC2)c(C#N)c1C,0.6,36,10,30,0.7,-2
Cc1nn(-c2ccccc2)c2sc(C(=O)NC3CC3)cc12,0.5,51*,10,-3,1,3
Cc1sc2nc(C(C)(C)C)oc(=O)c2c1C,0.8,19,3,29,0.7,-1
CCN1CCN(CC(=O)Nc2ccccc2)C(=O)C1=O,1,4,4,6,0.9,-6
O=C(CSCc1cnn(-c2ccccc2)c1-n1cccc1)NCc1ccc2c(c1)OCO2,.,.,26,.,.,-2
CCN(CC)CCN1C(=O)c2ccccc2NC1c1cc(OC)c(OC)c(OC)c1 (stereo unspecified),1.1,-9,9,-2,1,2
O=C(Nc1cccc(C(F)(F)F)c1)C1CCCN1S(=O)(=O)c1cccc2cccnc12 (stereo unspecified),0.5,48,10,47,0.5,-4
CC1=C(C(=O)OCC2CCCO2)C(c2ccc(C)o2)C2=C(CC(c3ccc(N(C)C)cc3)CC2=O)N1 (stereo unspecified),0.5,54*,10,56*,0.4,4
CCNC(=O)CSc1nnc(-c2ccccc2)n1-c1ccc(OCC)cc1,0.4,60*,-4,29,0.7,12
O=C(NCC1CCCO1)C1CCCN(S(=O)(=O)c2cccc3nsnc23)C1 (stereo unspecified),1.2,-25,2,-5,1.1,10
CCC(Sc1nc(N)c(NC(=O)c2ccc(OC)c(OC)c2)c(=O)[nH]1)C(=O)OC (stereo unspecified),1.1,-10,-5,-14,1.1,13
COc1ccc(S(=O)(=O)Nc2ccc(S(=O)(=O)N3CCOCC3)cc2)cc1C,0.1,93*,36*,76*,0.2,-3
c1ccc(Cn2nnnc2CN2CCN(c3ncccn3)CC2)cc1,0.1,93*,-6,19,0.8,17
